Here are results for 18 targets from the supplement of paper PMC11001985.

UniProt P26038, sequence (P26038 whole entry): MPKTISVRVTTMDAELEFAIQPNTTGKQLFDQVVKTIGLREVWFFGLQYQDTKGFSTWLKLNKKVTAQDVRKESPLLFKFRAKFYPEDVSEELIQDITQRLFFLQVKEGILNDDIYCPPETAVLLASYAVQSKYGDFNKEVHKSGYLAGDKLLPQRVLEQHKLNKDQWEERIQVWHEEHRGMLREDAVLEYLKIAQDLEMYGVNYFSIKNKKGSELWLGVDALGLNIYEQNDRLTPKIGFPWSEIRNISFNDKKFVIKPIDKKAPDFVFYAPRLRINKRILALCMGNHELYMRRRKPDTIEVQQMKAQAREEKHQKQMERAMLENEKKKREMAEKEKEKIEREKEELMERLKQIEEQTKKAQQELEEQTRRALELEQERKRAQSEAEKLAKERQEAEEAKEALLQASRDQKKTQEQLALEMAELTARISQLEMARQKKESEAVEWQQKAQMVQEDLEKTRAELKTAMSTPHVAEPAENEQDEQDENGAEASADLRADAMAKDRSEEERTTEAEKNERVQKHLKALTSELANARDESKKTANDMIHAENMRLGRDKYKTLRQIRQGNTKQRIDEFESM
UniProt P41252, sequence (P41252 whole entry): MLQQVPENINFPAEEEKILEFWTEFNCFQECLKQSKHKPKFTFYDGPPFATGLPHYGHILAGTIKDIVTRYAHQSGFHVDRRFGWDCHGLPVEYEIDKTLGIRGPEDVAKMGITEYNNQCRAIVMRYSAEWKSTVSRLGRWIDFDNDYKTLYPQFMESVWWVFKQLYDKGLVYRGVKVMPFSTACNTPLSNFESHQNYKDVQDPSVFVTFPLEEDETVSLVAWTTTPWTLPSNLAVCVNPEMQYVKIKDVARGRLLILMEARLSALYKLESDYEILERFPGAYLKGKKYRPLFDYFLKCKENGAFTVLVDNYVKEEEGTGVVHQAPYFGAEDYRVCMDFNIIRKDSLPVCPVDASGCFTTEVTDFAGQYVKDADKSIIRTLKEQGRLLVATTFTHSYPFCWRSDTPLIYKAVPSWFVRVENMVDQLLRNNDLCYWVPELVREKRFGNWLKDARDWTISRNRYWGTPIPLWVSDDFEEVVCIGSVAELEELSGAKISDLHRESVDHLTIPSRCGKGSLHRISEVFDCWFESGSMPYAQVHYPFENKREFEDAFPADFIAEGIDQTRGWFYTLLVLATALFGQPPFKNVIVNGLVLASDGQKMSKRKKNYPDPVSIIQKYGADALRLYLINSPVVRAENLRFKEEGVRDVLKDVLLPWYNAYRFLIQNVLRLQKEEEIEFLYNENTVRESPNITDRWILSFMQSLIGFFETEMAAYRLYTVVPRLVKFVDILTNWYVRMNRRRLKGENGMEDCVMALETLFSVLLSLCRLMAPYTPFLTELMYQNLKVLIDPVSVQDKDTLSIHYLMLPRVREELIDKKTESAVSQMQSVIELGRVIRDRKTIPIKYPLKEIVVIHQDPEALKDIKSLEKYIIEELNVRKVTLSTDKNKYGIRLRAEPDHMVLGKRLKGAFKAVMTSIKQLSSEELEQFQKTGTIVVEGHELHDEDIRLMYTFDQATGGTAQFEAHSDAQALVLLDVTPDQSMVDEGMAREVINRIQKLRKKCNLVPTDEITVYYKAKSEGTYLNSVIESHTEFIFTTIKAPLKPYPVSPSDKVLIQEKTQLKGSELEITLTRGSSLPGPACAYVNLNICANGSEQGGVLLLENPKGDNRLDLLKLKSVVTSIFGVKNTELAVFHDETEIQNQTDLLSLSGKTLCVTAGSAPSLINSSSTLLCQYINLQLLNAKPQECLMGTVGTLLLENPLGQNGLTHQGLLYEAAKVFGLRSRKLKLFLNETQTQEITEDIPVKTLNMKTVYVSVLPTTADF
UniProt P11717, sequence (P11717 whole entry): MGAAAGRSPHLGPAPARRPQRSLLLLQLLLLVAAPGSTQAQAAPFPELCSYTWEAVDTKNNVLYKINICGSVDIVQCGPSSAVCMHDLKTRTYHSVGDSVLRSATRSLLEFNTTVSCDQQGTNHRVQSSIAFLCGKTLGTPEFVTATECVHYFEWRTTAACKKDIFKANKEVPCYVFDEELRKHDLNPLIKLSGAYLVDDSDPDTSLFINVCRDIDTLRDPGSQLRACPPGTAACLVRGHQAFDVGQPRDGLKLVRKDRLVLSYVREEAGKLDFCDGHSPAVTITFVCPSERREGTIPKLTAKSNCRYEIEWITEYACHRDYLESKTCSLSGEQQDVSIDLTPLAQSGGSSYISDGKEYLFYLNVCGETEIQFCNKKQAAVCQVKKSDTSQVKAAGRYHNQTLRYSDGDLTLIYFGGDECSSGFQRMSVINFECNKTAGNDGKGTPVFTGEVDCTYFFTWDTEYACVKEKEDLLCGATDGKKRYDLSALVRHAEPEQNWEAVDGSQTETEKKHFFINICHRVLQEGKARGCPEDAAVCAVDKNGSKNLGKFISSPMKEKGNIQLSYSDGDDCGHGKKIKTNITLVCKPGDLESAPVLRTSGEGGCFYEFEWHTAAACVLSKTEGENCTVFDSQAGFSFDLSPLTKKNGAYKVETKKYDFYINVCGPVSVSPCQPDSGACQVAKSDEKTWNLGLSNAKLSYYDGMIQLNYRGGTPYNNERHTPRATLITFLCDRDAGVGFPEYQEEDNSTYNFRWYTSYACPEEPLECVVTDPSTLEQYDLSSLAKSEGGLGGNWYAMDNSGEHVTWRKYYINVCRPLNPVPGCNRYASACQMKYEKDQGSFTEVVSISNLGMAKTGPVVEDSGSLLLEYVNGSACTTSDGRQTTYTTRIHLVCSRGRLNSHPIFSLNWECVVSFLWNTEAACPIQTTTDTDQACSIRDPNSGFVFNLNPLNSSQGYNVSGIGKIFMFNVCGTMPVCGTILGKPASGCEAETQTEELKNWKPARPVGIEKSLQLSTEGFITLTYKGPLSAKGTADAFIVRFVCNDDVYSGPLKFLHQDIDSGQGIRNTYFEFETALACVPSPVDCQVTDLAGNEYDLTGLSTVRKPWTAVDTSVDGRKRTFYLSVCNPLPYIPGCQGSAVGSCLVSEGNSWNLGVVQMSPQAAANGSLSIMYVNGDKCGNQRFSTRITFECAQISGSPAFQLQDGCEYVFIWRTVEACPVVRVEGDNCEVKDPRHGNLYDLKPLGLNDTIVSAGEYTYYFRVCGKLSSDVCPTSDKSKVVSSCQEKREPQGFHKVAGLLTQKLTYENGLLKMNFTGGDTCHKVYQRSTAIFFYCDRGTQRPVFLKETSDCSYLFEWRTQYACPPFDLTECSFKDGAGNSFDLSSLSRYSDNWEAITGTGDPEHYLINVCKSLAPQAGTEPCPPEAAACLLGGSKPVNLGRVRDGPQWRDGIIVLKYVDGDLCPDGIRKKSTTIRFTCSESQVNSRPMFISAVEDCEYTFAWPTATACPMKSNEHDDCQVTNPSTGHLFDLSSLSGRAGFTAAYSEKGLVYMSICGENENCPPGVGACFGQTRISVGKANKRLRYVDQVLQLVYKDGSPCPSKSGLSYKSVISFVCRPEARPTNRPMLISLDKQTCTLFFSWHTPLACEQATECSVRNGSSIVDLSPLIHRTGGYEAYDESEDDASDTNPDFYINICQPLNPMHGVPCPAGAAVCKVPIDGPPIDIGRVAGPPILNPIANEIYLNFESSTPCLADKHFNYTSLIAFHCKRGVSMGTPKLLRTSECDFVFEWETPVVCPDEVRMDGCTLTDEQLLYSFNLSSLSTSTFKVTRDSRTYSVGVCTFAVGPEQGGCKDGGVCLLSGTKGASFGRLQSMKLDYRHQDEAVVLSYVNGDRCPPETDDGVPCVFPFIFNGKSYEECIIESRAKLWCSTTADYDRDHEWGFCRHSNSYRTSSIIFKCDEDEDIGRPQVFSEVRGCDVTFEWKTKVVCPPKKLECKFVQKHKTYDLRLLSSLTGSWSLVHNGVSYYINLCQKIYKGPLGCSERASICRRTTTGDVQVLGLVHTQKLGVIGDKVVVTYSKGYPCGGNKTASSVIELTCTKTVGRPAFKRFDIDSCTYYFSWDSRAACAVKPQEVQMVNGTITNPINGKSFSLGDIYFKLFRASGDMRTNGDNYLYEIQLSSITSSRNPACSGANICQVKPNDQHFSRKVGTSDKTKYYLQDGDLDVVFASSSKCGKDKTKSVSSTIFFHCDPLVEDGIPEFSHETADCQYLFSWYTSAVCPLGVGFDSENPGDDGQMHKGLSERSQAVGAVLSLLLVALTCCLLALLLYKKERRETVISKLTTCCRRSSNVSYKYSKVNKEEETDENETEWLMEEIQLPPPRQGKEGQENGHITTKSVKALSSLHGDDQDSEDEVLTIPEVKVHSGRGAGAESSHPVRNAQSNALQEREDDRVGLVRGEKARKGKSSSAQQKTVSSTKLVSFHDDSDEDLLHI
UniProt P26447, sequence (P26447 whole entry, looked up): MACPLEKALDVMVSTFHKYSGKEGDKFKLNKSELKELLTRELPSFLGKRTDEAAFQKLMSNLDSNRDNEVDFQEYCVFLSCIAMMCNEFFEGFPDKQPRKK
UniProt Q7Z3B1, sequence (Q7Z3B1 whole entry, looked up): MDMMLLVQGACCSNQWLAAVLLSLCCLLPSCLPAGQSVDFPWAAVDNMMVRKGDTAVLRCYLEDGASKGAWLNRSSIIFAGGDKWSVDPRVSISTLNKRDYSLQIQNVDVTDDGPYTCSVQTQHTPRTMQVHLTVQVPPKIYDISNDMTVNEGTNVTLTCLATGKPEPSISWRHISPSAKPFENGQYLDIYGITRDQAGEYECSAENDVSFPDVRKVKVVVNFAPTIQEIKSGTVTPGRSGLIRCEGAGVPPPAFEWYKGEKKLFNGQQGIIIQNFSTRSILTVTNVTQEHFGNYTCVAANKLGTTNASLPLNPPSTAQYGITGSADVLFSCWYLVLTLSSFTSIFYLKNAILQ
UniProt P30044, sequence (P30044 whole entry): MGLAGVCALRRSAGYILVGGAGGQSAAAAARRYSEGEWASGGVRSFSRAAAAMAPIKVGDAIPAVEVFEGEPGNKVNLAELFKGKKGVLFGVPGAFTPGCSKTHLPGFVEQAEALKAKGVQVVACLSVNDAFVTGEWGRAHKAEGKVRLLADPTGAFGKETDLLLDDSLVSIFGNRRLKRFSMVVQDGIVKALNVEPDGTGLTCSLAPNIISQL

Compound in the assay: C#CCNC(=O)CCSSCCC(=O)NCCc1ccc(C=O)c(C=O)c1
In words: lysine labeling ratio R10:1 (500 µM / 50 µM probe), SILAC-ABPP in living cells; higher = lower intrinsic lysine reactivity toward the probe, active = 2 or less. The conditions noted are these: HeLa; probe concentrations 500 vs 50 µM. In a few lines:
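In PBS at room temperature, living HeLa cells grown with SILAC light or heavy labels were treated with 50 µM or 500 µM of an alkyne-tagged, disulfide-linked lysine probe, with label swaps in both directions. Analysis was by LC-MS/MS on a TIMS-TOF Pro after click to biotin-azide, neutravidin capture and DTT release. For each lysine, R is the median across forward and reverse replicates of the filtered median high-probe/low-probe MS1 peptide ratio, capped at 20.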
As for MSN (lysine site: K63) (UniProt P26038), the “lysine labeling ratio R10:1” value is 1.1 (active).
Then “RDX (lysine site: K165) (UniProt P35241)”, with 2 (active); and “PRDX5 (lysine site: K142) (UniProt P30044)”, with 1.62 (active); and “FLNA (lysine site: K1164) (UniProt P21333)”, with 1.16 (active).
Then “IGF2R (lysine site: K527) (UniProt P11717)”, with 2.81 (inactive).
Then “FAT1 (lysine site: K2553) (UniProt Q14517)”, with 2.67 (inactive); and UniProt P61978 (lysine site: K219), with 0.79 (active).
“EGFR (lysine site: K325) (UniProt P00533)”: the “lysine labeling ratio R10:1” value was 5.84 (inactive).
Turning to UniProt O60245 (lysine site: K484), the “lysine labeling ratio R10:1” value was 1.3 (active).
Then “IARS (lysine site: K903) (UniProt P41252)”, with 1.66 (active); and UniProt Q14574 (lysine site: K281), with 1.99 (active); and “PLXND1 (lysine site: K310) (UniProt Q9Y4D7)”, with 3.11 (inactive).
To “NEGR1 (lysine site: K84) (UniProt Q7Z3B1)” belongs 1.36 (active).
Turning to “S100A4 (lysine site: K48) (UniProt P26447)”, the “lysine labeling ratio R10:1” value was 5.05 (inactive).
Then “MSN (lysine site: K165) (UniProt P26038)”, with 3.56 (inactive); and UniProt Q9UHI8 (lysine site: K619), with 2.67 (inactive).
With UniProt Q15149 (lysine site: K2078), the “lysine labeling ratio R10:1” value was 2.58 (inactive).
To UniProt Q15365 (lysine site: K314) belongs 1.71 (active).
